The text below walks through data of PubChem BioAssay (NCI).

About 79,000 compounds went through this panel and 15% of them were active in at least one assay; those are over-represented in the sample as a whole. Active and inactive are the calls of the source. No stated cut-off is given here; in the data, active means growth inhibition above about 70%; inactive means the rest.

A short description of one test: NCI Yeast Anticancer Drug Screen. Data for the rad50 strain (AID 155).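 Further: 0% = growth of vehicle-only cultures of the same strain.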 Conditions: S. cerevisiae rad50 strain growth inhibition; at 50.0 µM (retest, dose inferred, filed as 5.0); hits give high values. Summed up: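 Inhibition values express reduced yeast growth in compound-treated cultures relative to vehicle-treated controls.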
Consider `O=[n+]1c2c(n([O-])c3ccc4ccccc4c31)-c1cccc3cccc-2c13`, for which the growth inhibition was 7% (inactive).
The same measure, in the same setting: then `COc1ccc(C(=O)Cc2ccc(Cl)cc2)cc1OC`, with -1% (inactive); and `CCN(CC)CCC(=O)c1ccc(Oc2ccc(C)cc2)cc1`, with 71% (active); and `BrC(Br)=C1C(=C(Br)Br)C(Br)C1Br` (stereo not given), with 69% (inactive).
Same read-out and setting: in the case of `O=C(O)C(Cc1cc(I)c(O)c(I)c1)c1ccccc1` (stereo not given) it was 29% (inactive); in that of `CC1(C)OC2C(COC(c3ccccc3)(c3ccccc3)c3ccccc3)OC(n3ccc(=O)[nH]c3=O)C2O1` (stereo not given), 92% (active).
The same measure, in the same setting: in the case of `Clc1ccc(C2=CCN3CC=C(c4ccc(Cl)cc4)C23)cc1` it was 18% (inactive); in that of `Nc1ccc([N+](=O)[O-])cc1Nc1c2ccccc2nc2ccccc12`, 15% (inactive).
As to `COc1c2c3c(ccnc3c3ccccc13)C(=O)N2C`, the growth inhibition was 84% (active).
The same measure, in the same setting: then `O=C1/C(=C/c2ccc([N+](=O)[O-])cc2)CNC/C1=C\c1ccc([N+](=O)[O-])cc1`, with 99% (active); and `Clc1ccc(-c2nnn3ccccc23)cc1`, with 8% (inactive); and `O=Cc1ccc([N+](=O)[O-])o1`, with 98% (active).
Still for that read-out and setting: then `CN(C)Cc1cc(C(C)(C)C)cc(C2CCCCC2)c1O`, with 58% (inactive); and `COc1ccc2c(c1)CN([C@@H](C)[C@H]1CC[C@H]3[C@@H]4CC[C@H]5C[C@@H](O)CC[C@]5(C)[C@H]4CC[C@]13C)CO2`, with 99% (active); and `FC(F)(F)c1ccc(NC(=S)SCc2ccc3c(c2)OCO3)cc1`, with 0% (inactive).
Same read-out and setting: then `Nc1cc(F)c2c(c1F)C(=O)c1cc(F)ccc1-2`, with 92% (active); and `CC12CCCCC1CCC(Br)C2=O` (stereo not given), with -2% (inactive); and `CC(C)c1cc(O)c(C(C)(C)C)cc1Cl`, with 15% (inactive).
As to `CCCOC(=O)CCCC(=O)N(CC)CC`, the growth inhibition is -10% (inactive).
Still for that read-out and setting: in the case of `CCOC(=O)c1cc(Cc2ccccc2)c(=O)n(C)c1-c1ccccc1` it was 75% (active); in that of `COS(=O)c1cc(Cl)cc(Cl)c1OC(=O)CSSCC(=O)Oc1c(Cl)cc(Cl)cc1S(=O)OC` (stereo not given), 99% (active); in that of `ICCCCSc1cc(-c2ccccc2)[o+]c2ccccc12`, 92% (active).
Same read-out and setting: then `Nc1cc(Cl)c2c(c1)Cc1ccccc1-2`, with 96% (active).
On the same count and under the same terms, then `Cc1ccc(S(=O)(=O)NCCSSCCNS(=O)(=O)c2ccc(C)cc2)cc1`, with 95% (active).
Consider `OC(Cc1cccnc1)(c1ccccc1)c1ccc(Cl)cc1` (stereo not given), for which the growth inhibition was 69% (inactive).
On the same count and under the same terms, then `Cc1ccc(C2=CC(=O)/C(=C\C(=O)c3ccc(Cl)cc3)O2)cc1`, with 31% (inactive); and `O=C(Nc1ncnc2c1ncn2C1CC(O)C(CO)O1)c1ccccc1` (stereo not given), with 1% (inactive).
For the compound `O=C1CSC(=S)N1c1ccc(F)cc1F`, the growth inhibition is 86% (active).
Still for that read-out and setting: in the case of `CCCOC(=O)C(Br)C(Br)C(=O)OCCC` (stereo not given) it was 97% (active).
On the same count and under the same terms, then `c1ccc2nc3[nH]c4ccccc4c3cc2c1`, with 87% (active).
Turning to `O=S(=O)(c1ccc(NC(=S)NCc2ccncc2)cc1)N1CCCCC1`, the growth inhibition was -2% (inactive).
As for `Nc1ccccc1Sc1ccccc1`, the growth inhibition was 58% (inactive).
Same read-out and setting: in the case of `CCC(Cl)COP(=O)(OCC(Cl)CC)OC(c1ccc(Cl)c(Cl)c1)P(=O)(OCC(Cl)CC)OCC(Cl)CC` (stereo not given) it was 23% (inactive); in that of `O=C(O)/C=C\c1cc2ccccc2c2ccccc12`, 98% (active); in that of `COC(=O)C1C2CC3c4[nH]c5cc(OC)c(Br)cc5c4CCN3CC2CC(OC(=O)c2cc(OC)c(OC)c(OC)c2)C1OC` (stereo not given), 91% (active).
The same measure, in the same setting: in the case of `Cc1c2ccnc(-c3ccc(F)cc3)c2cc2c1[nH]c1ccccc12` it was 1% (inactive); in that of `COc1cc2cc[n+]3c4ccc([N+](=O)[O-])cc4ccc3c2cc1OC`, 81% (active).
Turning to `CCCCCCCCC1N(C)CCCN1C`, the growth inhibition is 97% (active).
The same measure, in the same setting: in the case of `CC1(C)OC2C(COC(c3ccccc3)(c3ccccc3)c3ccccc3)OC(n3cnc4c(=O)[nH]cnc43)C2O1` (stereo not given) it was 97% (active); in that of `COc1cccc2c1C(=O)c1c(O)c3c(c(O)c1C2=O)C[C@@](O)(C(=O)CO)C[C@@H]3OC1CC(N(C)C)C(O)C(C)O1` (stereo not given in full), 95% (active).

The test is the same for the next values; noted with them: S. cerevisiae rad50 strain growth inhibition; at 50.0 µM; hits give high values.
`O=[n+]1c2c(n([O-])c3ccc4ccccc4c31)-c1cccc3cccc-2c13`: the growth inhibition was 2.4% (inactive).
As to `COc1ccc(C(=O)Cc2ccc(Cl)cc2)cc1OC`, the growth inhibition was 6.3% (inactive).
In the case of `CCN(CC)CCC(=O)c1ccc(Oc2ccc(C)cc2)cc1`, the growth inhibition was 29.9% (inactive).
Still for that read-out and setting: then `BrC(Br)=C1C(=C(Br)Br)C(Br)C1Br` (stereo not given), with 61.6% (inactive); and `O=C(O)C(Cc1cc(I)c(O)c(I)c1)c1ccccc1` (stereo not given), with 60.1% (inactive); and `CC1(C)OC2C(COC(c3ccccc3)(c3ccccc3)c3ccccc3)OC(n3ccc(=O)[nH]c3=O)C2O1` (stereo not given), with 75.9% (active).
In the case of `Clc1ccc(C2=CCN3CC=C(c4ccc(Cl)cc4)C23)cc1`, the growth inhibition is 99.8% (active).
Same read-out and setting: in the case of `Nc1ccc([N+](=O)[O-])cc1Nc1c2ccccc2nc2ccccc12` it was 82.3% (active); in that of `COc1c2c3c(ccnc3c3ccccc13)C(=O)N2C`, 83% (active); in that of `O=C1/C(=C/c2ccc([N+](=O)[O-])cc2)CNC/C1=C\c1ccc([N+](=O)[O-])cc1`, 77% (active).
Same read-out and setting: in the case of `Clc1ccc(-c2nnn3ccccc23)cc1` it was 95.3% (active); in that of `O=Cc1ccc([N+](=O)[O-])o1`, 99.6% (active); in that of `CN(C)Cc1cc(C(C)(C)C)cc(C2CCCCC2)c1O`, 66.4% (inactive).
The same measure, in the same setting: in the case of `COc1ccc2c(c1)CN([C@@H](C)[C@H]1CC[C@H]3[C@@H]4CC[C@H]5C[C@@H](O)CC[C@]5(C)[C@H]4CC[C@]13C)CO2` it was 99% (active); in that of `FC(F)(F)c1ccc(NC(=S)SCc2ccc3c(c2)OCO3)cc1`, 74.5% (active).
In the case of `Nc1cc(F)c2c(c1F)C(=O)c1cc(F)ccc1-2`, the growth inhibition is 93.3% (active).
Still for that read-out and setting: then `CC12CCCCC1CCC(Br)C2=O` (stereo not given), with 59% (inactive); and `CC(C)c1cc(O)c(C(C)(C)C)cc1Cl`, with 74.5% (active).
The same measure, in the same setting: then `CCCOC(=O)CCCC(=O)N(CC)CC`, with 10.7% (inactive); and `CCOC(=O)c1cc(Cc2ccccc2)c(=O)n(C)c1-c1ccccc1`, with 72% (active).
On the same count and under the same terms, in the case of `COS(=O)c1cc(Cl)cc(Cl)c1OC(=O)CSSCC(=O)Oc1c(Cl)cc(Cl)cc1S(=O)OC` (stereo not given) it was 98.8% (active); in that of `ICCCCSc1cc(-c2ccccc2)[o+]c2ccccc12`, 93% (active); in that of `Nc1cc(Cl)c2c(c1)Cc1ccccc1-2`, 76.8% (active).
Regarding `Cc1ccc(S(=O)(=O)NCCSSCCNS(=O)(=O)c2ccc(C)cc2)cc1`, the growth inhibition is 93.5% (active).
Same read-out and setting: then `OC(Cc1cccnc1)(c1ccccc1)c1ccc(Cl)cc1` (stereo not given), with 97.5% (active); and `Cc1ccc(C2=CC(=O)/C(=C\C(=O)c3ccc(Cl)cc3)O2)cc1`, with 74.9% (active); and `O=C(Nc1ncnc2c1ncn2C1CC(O)C(CO)O1)c1ccccc1` (stereo not given), with -2.25% (inactive).
Same read-out and setting: then `O=C1CSC(=S)N1c1ccc(F)cc1F`, with 89.8% (active).
Same read-out and setting: then `CCCOC(=O)C(Br)C(Br)C(=O)OCCC` (stereo not given), with 90.5% (active); and `c1ccc2nc3[nH]c4ccccc4c3cc2c1`, with 85.2% (active).
In the case of `O=S(=O)(c1ccc(NC(=S)NCc2ccncc2)cc1)N1CCCCC1`, the growth inhibition was 15.5% (inactive).
Same read-out and setting: then `Nc1ccccc1Sc1ccccc1`, with 83.2% (active).
Turning to `CCC(Cl)COP(=O)(OCC(Cl)CC)OC(c1ccc(Cl)c(Cl)c1)P(=O)(OCC(Cl)CC)OCC(Cl)CC` (stereo not given), the growth inhibition is 55% (inactive).
Still for that read-out and setting: then `O=C(O)/C=C\c1cc2ccccc2c2ccccc12`, with 98.8% (active).
For the compound `COC(=O)C1C2CC3c4[nH]c5cc(OC)c(Br)cc5c4CCN3CC2CC(OC(=O)c2cc(OC)c(OC)c(OC)c2)C1OC` (stereo not given), the growth inhibition is 89.7% (active).
Same read-out and setting: then `Cc1c2ccnc(-c3ccc(F)cc3)c2cc2c1[nH]c1ccccc12`, with -0.35% (inactive); and `COc1cc2cc[n+]3c4ccc([N+](=O)[O-])cc4ccc3c2cc1OC`, with 44.8% (inactive); and `CCCCCCCCC1N(C)CCCN1C`, with 99.5% (active).
As for `CC1(C)OC2C(COC(c3ccccc3)(c3ccccc3)c3ccccc3)OC(n3cnc4c(=O)[nH]cnc43)C2O1` (stereo not given), the growth inhibition was 69% (inactive).
On the same count and under the same terms, in the case of `COc1cccc2c1C(=O)c1c(O)c3c(c(O)c1C2=O)C[C@@](O)(C(=O)CO)C[C@@H]3OC1CC(N(C)C)C(O)C(C)O1` (stereo not given in full) it was 90.1% (active).
